From PubChem
Shown are actives, neighbours in structure and some others; about 4.6% of the full set was active somewhere.
TRb SRC2 PPI: inhibitors of human thyroid hormone receptor beta-SRC2 interaction | P10828 | TRbeta-SRC2 peptide binding, fluorescence polarization; receptor liganded with 1 µM T3 | Potency, µM (titrated, usually from 106 µM), actives largely listed as inhibitors | 280,000 compounds, 0.065% hits; note: nearly all actives have a fitted effect of over 50% in size
Target sequence (P10828 whole entry, looked up): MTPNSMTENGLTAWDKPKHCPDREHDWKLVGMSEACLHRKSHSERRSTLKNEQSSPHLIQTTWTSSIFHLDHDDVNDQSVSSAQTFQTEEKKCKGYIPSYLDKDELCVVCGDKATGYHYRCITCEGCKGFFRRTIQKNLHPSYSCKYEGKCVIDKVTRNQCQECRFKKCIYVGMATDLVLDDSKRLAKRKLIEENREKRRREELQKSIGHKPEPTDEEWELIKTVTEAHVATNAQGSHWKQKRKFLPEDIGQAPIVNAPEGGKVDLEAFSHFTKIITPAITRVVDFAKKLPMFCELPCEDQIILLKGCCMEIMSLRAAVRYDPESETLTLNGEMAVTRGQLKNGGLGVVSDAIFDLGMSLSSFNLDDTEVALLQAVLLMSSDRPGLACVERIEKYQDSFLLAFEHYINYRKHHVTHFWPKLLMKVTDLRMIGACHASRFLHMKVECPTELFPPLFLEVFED
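Human TRb LBD (0.6 uM) plus Texas Red-labeled SRC2 peptide (20 nM), 1uM T3, 5% DMSO, 5 hr at ambient temperature. Decreased polarization (555/632 nm) flags inhibition; data normalized to free and bound peptide controls.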
TR SRC2 fluor cs: counter-screen for TRb-SRC2 inhibitors: fluorescence interference | TRb/SRC2 Texas Red total fluorescence interference | Potency, µM (titrated, usually from 106 µM) | 280,000 compounds, 0.29% hits; active = well fitted curve in either direction with a large enough effect; inconclusive = small, poorly fitted or top-dose-only effect
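Human TRβ ligand-binding domain (0.6 uM) and Texas Red SRC2 peptide (20 nM) in Tris buffer with 1 uM T3 and 5% DMSO were incubated with pinned compound for 5 hr at ambient temperature. Total fluorescence was computed as S + 2P (555/632 nm).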
Tau FP inhib: tau fibrillization inhibition (FP); K18 P301L tau heparin fibrillization, Alexa594 FP, 6 h; Potency, µM (series often up to 57.7 µM), actives largely listed as inhibitors; 280,000 compounds, 0.39% hits; AID 1468; note: nearly all actives have a fitted effect of over 55% in size
Target sequence (P10636 561-689 P618L limits assumed): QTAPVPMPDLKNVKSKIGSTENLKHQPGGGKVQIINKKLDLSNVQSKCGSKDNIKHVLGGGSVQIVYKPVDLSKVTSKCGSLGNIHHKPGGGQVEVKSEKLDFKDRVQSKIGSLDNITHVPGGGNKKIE
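Read-out: fluorescence polarization of Alexa 594-labeled tau (0.24 uM), 555 nm excitation, 632 nm emission. Mixtures held 15 uM unlabeled K18 P301L, compound and 20 uM heparin, pH 7 acetate buffer, incubated 6 hr at 37 C.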
Tau fluor cs: counter-screen for tau fibril formation inhibitors | tau K18 P301L Alexa594 fluorescence, heparin fibrillization | Potency, µM (series often up to 57.7 µM) | AID 1463 | 280,000 compounds, 0.93% hits; note: nearly all actives have a fitted effect of over 55% in size
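Human K18 P301L tau (15 uM unlabeled plus 0.24 uM Alexa 594-labeled, final) in 100 mM sodium acetate pH 7 was mixed with compound and 20 uM heparin and incubated 6 hr at 37 C.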
PNC assembly inh: inhibitors of perinucleolar compartment assembly; activity change (PNC), negative = inhibition, % at 10 µM; 140,000 compounds, 3.1% hits; PC3M PTB-GFP, PNC prevalence imaging, 16 h; active compounds read low;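 active = readout at or below -70, meaning at least 70% loss of cells showing the perinucleolar compartment, a nuclear body marking cancer cells; inconclusive = readout between -30 and a set limit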
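Read-out is percentage of cells bearing a perinucleolar compartment, from automated 20x imaging of fixed, Hoechst-stained PC3M PTB-GFP cells. Cells were seeded 4 h, then exposed 16 h to compound (23 nl of library stock) in duplicate plates.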
Tau fibril ThT: inhibitors of human tau fibril formation, thioflavin T binding. P10636. recombinant tau K18 P301L (four-repeat tau fragment), heparin-induced fibrillization, ThT fluorescence. Potency, µM (series often up to 57.4 µM), hits mostly inhibitors. 270,000 compounds, 2.1% hits. AID 1460; note: nearly all actives have a fitted effect of over 55% in size
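K18 P301L tau (15 uM + 0.24 uM Alexa 594-tagged), heparin 20 uM, NaOAc pH 7, 6 h 37 C; ThT 30 uM, 1 h RT, ex 450/em 510 nm.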
Large screens that a line does not name were inactive; [ ] = remark or other dose. Unless noted, calls come from the whole dose curve; as a rule, active = well fitted curve in the direction sought with a large enough effect; inconclusive = small, poorly fitted or top-dose-only effect, or another doubt; inactive = no such curve, though single readings can be large; an effect the other way counts as inactive or inconclusive.

CCOC(=O)c1[nH]c2c(c1C)C(=O)CC(c1ccc(F)cc1)C2 (stereo not given)	PNC assembly inh -95
O=C1CCCCC/C1=N/Nc1ccc(OCc2ccccc2)cc1	Tau fluor cs inconclusive, Tau fibril ThT 11µM (no result: PNC assembly inh)
CN1CCN(c2cc(N3CCc4ccccc4C3)c(F)cc2[N+](=O)[O-])CC1	Tau fibril ThT 13µM
CCOC(=O)CSCc1c(C#N)c2ccccc2n1C	none
C/C(=N\NC(=O)C(N)=O)c1cccc([N+](=O)[O-])c1	Tau fibril ThT inconclusive (no result: PNC assembly inh)
Cc1cc(C)cc(NC(=O)c2ccc(S(=O)(=O)C(F)F)cc2)c1	none
Cc1nn(-c2cc(N3CCCCCC3)ccc2[N+](=O)[O-])c(=O)c2ccccc12	Tau fibril ThT inconclusive
Cc1nc2ccc(S(=O)(=O)NCC(=O)N3CCc4ccccc43)cc2s1	none
COc1ccc(NS(=O)(=O)c2cccc(C(=O)N/N=C/c3cn(-c4ccccc4)nc3-c3ccc(OC)cc3)c2)cc1	Tau FP inhib 32µM, Tau fluor cs inconclusive, Tau fibril ThT inconclusive (no result: PNC assembly inh)
CCOC(=O)N1CCN(S(=O)(=O)c2ccc(Br)s2)CC1	PNC assembly inh -90
Cc1c(Cl)sn(-c2ccc(Cl)cc2)c1=O	Tau FP inhib inconclusive, Tau fibril ThT 14µM (no result: PNC assembly inh)
CC1(C)c2ccccc2N2CC(=O)N(CC(N)=O)C21C (stereo not given)	TRb SRC2 PPI inconclusive, TR SRC2 fluor cs 50µM[fluorescent], Tau FP inhib inconclusive, Tau fluor cs 32µM[fluorescent], Tau fibril ThT inconclusive
CCOC(=O)c1cc(CC)sc1/N=C/c1c(O)ccc2ccccc12	TRb SRC2 PPI inconclusive, TR SRC2 fluor cs inconclusive, PNC assembly inh -88, Tau fibril ThT inconclusive
O=C(N/N=C/C1=Cc2ccccc2OC1)c1ccncc1	none (no result: PNC assembly inh)
CCCN1C(=O)/C(=C/c2nc3ccccc3c(=O)[nH]2)c2cc(C)ccc21	Tau fluor cs 20µM[quencher], Tau fibril ThT 14µM (no result: PNC assembly inh)
Cc1cc(-c2ccccc2C(=O)NCc2ccccc2)on1	PNC assembly inh inconclusive
O=C(Nc1ccc2c(c1)OCO2)C1CCCN1C(=O)Nc1ccccc1F (stereo not given)	PNC assembly inh -84
COc1ccc(S(=O)(=O)NCCc2nnc3ccc(SCC(=O)Nc4ccccc4C)nn23)cc1	none (no result: PNC assembly inh)
CC(C)(C)C(=O)NNc1nc(-c2ccccc2)c2cc(Br)ccc2n1	PNC assembly inh inconclusive, Tau fibril ThT inconclusive
Cc1ccc(-n2ncc3c(Nc4ccc(Oc5ccccc5)cc4)ncnc32)c(C)c1	Tau fluor cs inconclusive, Tau fibril ThT inconclusive (no result: PNC assembly inh)
CCC(C)(C)NC(=O)C(c1ccncc1)N(Cc1cccs1)C(=O)Cn1nnc2ccccc21 (stereo not given)	none
Cc1c(NC(=O)CSc2n[nH]c(-c3ccccc3)n2)c(=O)n(-c2ccccc2)n1C	none
CCOC(=O)c1c(NC(=O)c2ccccc2Br)sc2c1CCc1ccccc1-2	Tau FP inhib inconclusive, Tau fibril ThT 28µM
CCOc1ccccc1C(=O)Nc1cc(Cl)ccc1O	Tau FP inhib inconclusive, Tau fluor cs 18µM[quencher], Tau fibril ThT inconclusive
Cc1nn(-c2ccc(Cl)cc2)c(=O)c2ccccc12	none (no result: PNC assembly inh)
CC(=O)Nc1ccc(NC(=O)c2cccc3c2-c2ccccc2C3=O)cc1	none (no result: PNC assembly inh)
CCNc1ccc(S(=O)(=O)N(C)C)cc1NCC(=O)Nc1ccc(Br)cc1F	PNC assembly inh inconclusive, Tau fibril ThT inconclusive
O=C(Nc1cccc(NC(=O)c2cccs2)c1)c1ccc([N+](=O)[O-])o1	Tau fluor cs 32µM[quencher] (no result: PNC assembly inh, Tau fibril ThT)
Cc1[nH]c2ccccc2c1N=Nc1ccccc1F	Tau FP inhib inconclusive, Tau fluor cs 13µM[quencher], Tau fibril ThT 13µM (no result: PNC assembly inh)
COCCNC(=O)COc1ccc(Br)cc1Cl	none
CS(=O)(=O)C1=NSC2=NC(=O)/C(=C\c3ccc(-c4ccccc4)o3)C(=N)N21	Tau fibril ThT inconclusive
CCc1nnc(NC(=O)CCN(c2cc(C)cc(C)c2)S(=O)(=O)c2ccc(Cl)cc2)s1	PNC assembly inh -94
COc1cc(/C=N/NC(=S)N/N=C/c2cc(OC)c(OC)c(OC)c2)cc(OC)c1OC	PNC assembly inh -109.4
S=C(NCCC(c1ccccc1)c1ccccc1)Nc1ccc(Cl)cc1	Tau FP inhib 14µM, Tau fluor cs 8.9µM[quencher]
Cc1cc(-c2ccccc2)nc(Oc2ccc(C(C)(C)C)cc2)c1S(C)(=O)=O	none
CCCCCNC(=O)c1c[nH]c2ccc(S(=O)(=O)N3CCC(C)CC3)cc2c1=O	Tau FP inhib 7.9µM, Tau fluor cs inconclusive (no result: PNC assembly inh)
O=C(COc1ccc(F)cc1)NCC(c1ccc(Cl)cc1)N1CCCCC1 (stereo not given)	TR SRC2 fluor cs 40µM[quencher] (no result: PNC assembly inh)
CCS(=O)(=O)N1CCCC(C(=O)NCCc2ccc(OC)c(OC)c2)C1 (stereo not given)	none
CC(C)NS(=O)(=O)c1ccc(OCC(=O)NCc2ccco2)cc1	none (no result: PNC assembly inh)
O=S(NCc1ccco1)C12CC3CC(CC(C3)C1)C2 (stereo not given)	PNC assembly inh -100, Tau fibril ThT inconclusive
Cc1cc(C)cc(Oc2nc(-c3ccccc3)cc(C)c2S(C)(=O)=O)c1	Tau FP inhib inconclusive, PNC assembly inh -112
CC(C)c1ccc(C2Sc3ccccc3NC3=C2C(=O)c2ccccc23)cc1 (stereo not given)	Tau FP inhib inconclusive, Tau fluor cs inconclusive, Tau fibril ThT inconclusive (no result: PNC assembly inh)
Fc1cccc(-n2ncc(-c3nnnn3-c3ccccc3)c2C(F)(F)F)c1	PNC assembly inh -84
Cc1cc(C(=O)Nc2cccc([N+](=O)[O-])c2)c(C)o1	PNC assembly inh -109, Tau fibril ThT inconclusive
CCOc1cccc(C2Nc3ccccc3-c3cc(C)nn32)c1O (stereo not given)	TR SRC2 fluor cs 0.0004µM[quencher] (no result: PNC assembly inh)
COc1ccc2c(c1)c1nnc(SCC(=O)N3C(C)CCCC3C)nc1n2C (stereo not given)	Tau fibril ThT inconclusive
Cc1ccccc1/C=N/Nc1nc2ccccc2[nH]1	Tau fluor cs inconclusive, Tau fibril ThT inconclusive (no result: PNC assembly inh)
CC1(C)CC(=O)C(C(c2ccncc2)C2C(=O)CC(C)(C)CC2=O)C(=O)C1	PNC assembly inh -87, Tau fibril ThT inconclusive
CCc1ccc2c(c1)C1(NN=C(c3cccc4ccccc34)S1)C(=O)N2 (stereo not given)	Tau fluor cs inconclusive, Tau fibril ThT 16µM
Cc1ccc(-n2nnnc2-c2cnn(-c3cccc(F)c3)c2C(F)(F)F)cc1	none
Cc1[nH]c2ccccc2c1CCNC(=O)c1ccc2c(c1[N+](=O)[O-])C(=O)c1ccccc1C2=O	Tau fluor cs 8.9µM[quencher], Tau fibril ThT inconclusive
O=C(CN1c2ccccc2Sc2ccccc21)NNC(=S)Nc1ccc(Cl)cc1Cl	Tau fluor cs 10µM[quencher], Tau fibril ThT inconclusive
Cc1cc(N(CCO)CCO)ccc1N=Nc1cc(F)ccc1F	Tau fluor cs inconclusive, Tau fibril ThT 10µM (no result: PNC assembly inh)
CCOc1cc(/C=C2/COc3ccccc3C2=O)ccc1OCC(=O)N(C)C	Tau fibril ThT inconclusive (no result: PNC assembly inh)
CNc1ccc(/C=C2\COc3ccccc3C2=O)cc1[N+](=O)[O-]	Tau fibril ThT 1.6µM
CCOC(=O)COc1ccc(CC)cc1C(=O)c1ccn2nc(-c3ccc(F)cc3)cc2n1	none (no result: PNC assembly inh)
